# Measurements published in PubChem BioAssay AID651957 (The Scripps Research Institute Molecular Screening Center, 2012).
# Screen size: about 370,000 compounds; about 620 (0.17%) were called active. This is one part of a sample in which actives are shown more often than they occur. A number with no mark means an inactive call.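 Rule for the calls: active = inhibition above the mean inhibition of all tested compounds plus 3 SD, set per campaign (cut at about 52% in these data); inactive = the rest.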
# Biological target: Nuclear receptor coactivator 2 (Homo sapiens) (UniProt Q15596)
# Assay: decrease of SRC2 fusion reporter luminescence – cell-based, SRC2 inhibitor project, primary screen (AID 651957);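 note: 0% = DMSO treated cells and 100% = cells given Gossypol at 36 µM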
# Details: HEK293 GAL4-SRC2 luciferase reporter, at 9 µM, active compounds read high
# Nuclear receptor coactivator 2 (Homo sapiens), sequence (Q15596 whole entry, looked up, the tested form may be a part): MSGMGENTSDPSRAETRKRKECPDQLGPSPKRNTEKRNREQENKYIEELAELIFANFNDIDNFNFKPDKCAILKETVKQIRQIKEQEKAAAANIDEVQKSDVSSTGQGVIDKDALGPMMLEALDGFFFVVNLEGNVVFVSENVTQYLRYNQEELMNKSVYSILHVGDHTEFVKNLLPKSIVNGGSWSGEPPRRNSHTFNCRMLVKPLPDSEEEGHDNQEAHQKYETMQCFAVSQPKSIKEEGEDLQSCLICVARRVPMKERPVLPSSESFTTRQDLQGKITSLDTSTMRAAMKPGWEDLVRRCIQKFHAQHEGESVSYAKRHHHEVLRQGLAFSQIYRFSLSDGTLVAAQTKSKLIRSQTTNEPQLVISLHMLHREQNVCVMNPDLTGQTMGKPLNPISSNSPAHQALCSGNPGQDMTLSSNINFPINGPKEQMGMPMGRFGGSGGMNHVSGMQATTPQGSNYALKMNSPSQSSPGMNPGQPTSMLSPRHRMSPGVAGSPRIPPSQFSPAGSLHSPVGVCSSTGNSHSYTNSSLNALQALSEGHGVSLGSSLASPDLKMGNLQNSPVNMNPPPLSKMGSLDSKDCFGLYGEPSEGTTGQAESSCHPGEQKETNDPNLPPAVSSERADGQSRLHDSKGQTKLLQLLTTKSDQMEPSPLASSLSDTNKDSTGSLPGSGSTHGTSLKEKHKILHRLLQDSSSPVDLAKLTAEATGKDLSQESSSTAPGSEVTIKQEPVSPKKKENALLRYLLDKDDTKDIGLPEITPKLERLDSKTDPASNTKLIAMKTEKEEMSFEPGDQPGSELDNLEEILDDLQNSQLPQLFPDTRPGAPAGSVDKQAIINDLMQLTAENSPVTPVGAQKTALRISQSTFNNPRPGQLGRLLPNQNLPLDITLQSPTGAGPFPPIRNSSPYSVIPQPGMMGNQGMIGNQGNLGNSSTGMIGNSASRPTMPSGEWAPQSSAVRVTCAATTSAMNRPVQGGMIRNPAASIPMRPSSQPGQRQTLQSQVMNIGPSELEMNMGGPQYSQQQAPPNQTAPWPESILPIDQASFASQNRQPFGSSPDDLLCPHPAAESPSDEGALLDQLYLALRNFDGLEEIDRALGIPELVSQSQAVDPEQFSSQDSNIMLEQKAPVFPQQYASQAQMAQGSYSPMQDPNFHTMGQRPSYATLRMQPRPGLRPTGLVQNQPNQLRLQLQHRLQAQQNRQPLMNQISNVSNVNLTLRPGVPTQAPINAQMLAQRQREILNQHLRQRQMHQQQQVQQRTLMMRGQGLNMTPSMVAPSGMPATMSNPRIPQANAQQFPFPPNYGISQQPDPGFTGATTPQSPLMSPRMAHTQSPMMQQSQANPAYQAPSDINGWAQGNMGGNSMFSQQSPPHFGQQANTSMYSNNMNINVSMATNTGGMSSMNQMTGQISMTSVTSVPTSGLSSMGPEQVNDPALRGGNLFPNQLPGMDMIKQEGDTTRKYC
row,SMILES,inhibition
1,CC(C)n1c(=O)c(C=Nc2ccc(Br)cc2)c(O)n(Cc2ccco2)c1=O,8.44%
2,COP(=O)(Sc1ccccc1)C(Cc1ccccc1)NC(=O)OCc1ccccc1 (stereo not given),2.58%
3,CCN1CCN(C(=O)Cc2coc3cc(C)cc(C)c23)CC1,-5.27%
4,COC1C(O)C(C)OC(OC2CCC3(C=O)C(CCC4C3CCC3(C)C(C5=CC(=O)OC5)CCC43O)C2)C1O (stereo not given),55% (active)
5,Cc1ccccc1CCC[C@@H](CC1CCCCC1)CN(C)C(=O)Oc1ccccc1,-0.22%
6,CC1([N+](=O)[O-])COP(=O)(Nc2ccc(F)cc2)OC1 (stereo not given),-54.9%
7,C[C@]12CC[C@H](O)C[C@H]1CC[C@@H]1C2CC[C@]2(C)[C@@H](C3=CC(=O)OC3)[C@@H](O)C[C@]12O (stereo not given in full),10.7%
8,O=C(COc1ccc2ccccc2c1)N1CCN(Cc2ccncc2)CC1,9.05%
9,CCC(C)(O)C(=O)OC1C(=O)OC2CC3C(C)=CC(=O)C(O)C3(C)C3C4(O)OCC23C1C(C)C4O (stereo not given),74.8% (active)
10,Brc1ccc2c(c1)CNCc1cnnn1-2,-46.2%
